A selection: hits, their analogues and other compounds. The true share with any hit is near 10%.
ALOX12 inhib: 12-hLO (ALOX12) enzyme inhibition; 150,000 compounds, 0.12% hits; purified 12-hLO, xylenol orange hydroperoxide absorbance; AID 1452; P18054; Potency, µM (doses to about 57.1 µM), for inactives: at the top dose activity change, negative = inhibition, actives largely listed as inhibitors; also: potency is read from the fitted curve at half-maximal effect; nearly all actives have a fitted effect of over 55% in size
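Xylenol orange chromogenic assay: hydroperoxide from 12hLO oxidises Fe(II), giving red-shifted Fe(III)-XO absorbance. Conditions: 150 nM enzyme, 40 uM arachidonic acid, 25 mM Hepes pH 7.0, 0.01% Triton X-100, 30 min, room temperature.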
PNC inhibitor: blocks assembly of the perinucleolar compartment. PC3M PTB-GFP, PNC prevalence imaging, 16 h; active compounds read low. activity change (PNC), negative = inhibition, % at 10 µM. 140,000 compounds, 3.1% hits;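 active = readout at or below -70, meaning at least 70% loss of cells showing the perinucleolar compartment, a nuclear body marking cancer cells; inconclusive = readout between -30 and a set limit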;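 also: plate controls were DMSO wells for no effect and camptothecin positive control wells for full effect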
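Read-out is percentage of cells bearing a perinucleolar compartment, from automated 20x imaging of fixed, Hoechst-stained PC3M PTB-GFP cells. Cells were seeded 4 h, then exposed 16 h to compound (23 nl of library stock) in duplicate plates.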
HPGD inh: HPGD (human) dehydrogenase inhibition. P15428. purified HPGD, NADH fluorescence kinetic, PGE2 substrate. Potency, µM, without a hit: at the highest dose activity change, negative = inhibition, usual class: inhibitors. 150,000 compounds, 4.3% hits. AID 894; active = well fitted inhibition curve with a large enough effect, not every such curve was filed as active; inconclusive = small, poorly fitted or top-dose-only effect, or another doubt; inactive = no such curve, though single readings can be large or run the other way; also: potency is read from the fitted curve at half-maximal effect
Target sequence (P15428 whole entry, looked up): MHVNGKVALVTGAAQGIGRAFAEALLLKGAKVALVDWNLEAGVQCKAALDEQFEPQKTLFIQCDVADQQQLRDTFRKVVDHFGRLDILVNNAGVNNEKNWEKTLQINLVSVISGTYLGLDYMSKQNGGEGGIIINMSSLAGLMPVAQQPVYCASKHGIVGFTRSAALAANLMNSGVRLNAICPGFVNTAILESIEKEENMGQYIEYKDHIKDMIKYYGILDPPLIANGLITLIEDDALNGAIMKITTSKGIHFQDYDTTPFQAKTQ
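NADH formation kinetics: reaction with 30 uM PGE2 and 1 mM NAD+ (final), 20 nM enzyme, Tris-HCl pH 8 with Tween 20, after 15 min compound preincubation at room temperature. Fluorescence change, last versus first of five reads.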
GLA inh pH 4.5: blocks human alpha-galactosidase A at pH 4.5; P06280; 230,000 tested, under 10 active; purified enzyme, 4-MU-alpha-Gal fluorescence, pH 4.5; activity change, negative = inhibition, % at 105 µM;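 also: 0% = full activity with enzyme and -100% = basal without enzyme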
Target sequence (P06280 whole entry, looked up): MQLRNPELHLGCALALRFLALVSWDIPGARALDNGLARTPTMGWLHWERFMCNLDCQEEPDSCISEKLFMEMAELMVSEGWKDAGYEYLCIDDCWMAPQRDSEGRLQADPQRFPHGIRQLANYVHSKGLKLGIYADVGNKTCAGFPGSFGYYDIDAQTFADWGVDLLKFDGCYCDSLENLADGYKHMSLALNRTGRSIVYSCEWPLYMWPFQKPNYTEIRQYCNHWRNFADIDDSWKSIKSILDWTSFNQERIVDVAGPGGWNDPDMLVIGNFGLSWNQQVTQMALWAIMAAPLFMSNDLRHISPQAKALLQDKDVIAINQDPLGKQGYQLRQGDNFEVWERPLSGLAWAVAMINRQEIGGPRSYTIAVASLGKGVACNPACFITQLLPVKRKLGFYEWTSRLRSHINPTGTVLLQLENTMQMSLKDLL
ALDH1A1 inh: inhibitors of human aldehyde dehydrogenase 1A1. 220,000 compounds, 7.3% hits. P00352. Purified ALDH1A1, NADH fluorescence, propionaldehyde substrate. Potency, µM (doses to about 75.3 µM), for the others: at the top dose activity, negative = inhibition, hits mostly inhibitors; active = well fitted inhibition curve with a large enough effect, not every such curve was filed as active; inconclusive = small, poorly fitted or top-dose-only effect, or another doubt; inactive = no such curve, though single readings can be large or run the other way;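 also: potency is read from the fitted curve at half-maximal effect; plate controls were no enzyme wells and a reference inhibitor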
aGal spleen mod: inhibits or activates alpha-galactosidase in human spleen homogenate | human spleen homogenate, 4MU-alpha-Gal fluorescence, 40 min | Potency, µM (series often up to 80 µM), inactives show at the highest dose activity change, negative = inhibition, hits mostly inhibitors | 240,000 compounds, 0.008% hits | AID 2107;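 also: potency is read from the fitted curve at half-maximal effect; 0% = enzyme with vehicle and -100% = no enzyme basal signal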
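qHTS titration in buffer at pH 5.0. Alpha-galactosidase activity in spleen homogenate was measured via 4-methylumbelliferone release from 1 mM fluorogenic substrate after 40 min at 37C and a pH 10 stop. AC50 came from Hill fits of control-normalized data.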
* marks the source's active call; other numbers are inactive results; ? = inconclusive; . = no result shown; [ ] = remark or other dose. Unless noted, calls follow the shape of the dose curve; as a rule, active = well fitted curve in the direction sought with a large enough effect; inconclusive = small, poorly fitted or top-dose-only effect, or another doubt; inactive = no such curve, though single readings can be large; an effect the other way counts as inactive or inconclusive. Unless noted, % is scaled to controls: 0 for no effect and ±100 for the full control effect.

SMILES | ALOX12 inhib | PNC inhibitor | HPGD inh | GLA inh pH 4.5 | ALDH1A1 inh | aGal spleen mod
Cn1c(=O)c2c(nc(CN3CCCCC3)n2CCc2ccccc2)n(C)c1=O | 0% | -18 | -4% | 1 | ? | -2%
COc1ccc(Cl)cc1-c1n[nH]c(=S)n1C1CCCCC1 | -20% | 44 | 10µM* | -11 | 5% | -1%
COc1ccc(C2CC(=O)C(C(c3ccc(O)cc3)C3C(=O)CC(c4ccc(OC)cc4)CC3=O)C(=O)C2)cc1 (stereo not drawn) | . | . | . | -3 | . | -2%
O=C(N/N=C/c1sc(N2CCOCC2)nc1-c1ccccc1)c1ccccc1Cl | . | . | . | -9 | ? | 10%
NC(=O)Cc1nc(-c2ccc(F)cc2)cs1 | . | . | . | 0 | . | -6%
O=C(O)c1ccc2c(c1)C(=O)N([C@H](Cc1ccc(O)cc1)C(=O)O)C2=O | . | . | . | . | . | 3%
Cc1cc(C(N)=O)nn1-c1c(Cl)cc(Cl)cc1Cl | . | . | . | -12 | 7% | 0%
COCCNC(=O)c1cc2cc(Cl)cc(Cl)c2oc1=O | . | . | . | 10 | 25µM* | -3%
O=C(C1CCC(CNc2c(N3CCCCC3)c(=O)c2=O)CC1)N1CCc2ccccc2C1 (stereo not drawn) | 9% | -27 | 0.56µM* | 20 | -2% | -4%
COc1ccc(CNc2ccc(-c3ccccc3OC)nn2)cc1 | 3% | ? | 16µM* | -3 | -9% | 3%
CCN(CC)S(=O)(=O)c1ccc2oc(SCC3CN=C(c4ccc(OC)cc4)S3)nc2c1 (stereo not drawn) | -4% | 24 | 14µM* | -7 | 22µM* | 2%
c1ccc(Cn2nnc3c(N4CCCC4)ncnc32)cc1 | -1% | -22 | -11% | 8 | ? | 12%
C=CC[C@](C)(Nc1ccc(OC)cc1)C(=O)OCC | . | . | -3% | -3 | 4% | -8%
O=C(CN(CC1CCCO1)C(=O)CCC(=O)Nc1ccccn1)NCc1ccccc1 (stereo not drawn) | -1% | -100* | -16% | -14 | 3% | -1%
CCOc1ccc(N=C(/C(C(=O)C(=O)N2CCOCC2)=C(\O)c2ccccc2)c2ccccc2)cc1 | -7% | -11 | -8% | -12 | 3% | 0%
N#C/C(=C\c1ccc(C#N)cc1)C(=O)c1ccccc1 | . | . | . | -16 | 0.79µM* | 4%
COC(=O)c1cccc(-n2nnnc2SCC(=O)Nc2cc(C)on2)c1 | -2% | 51 | . | 2 | 11µM* | 15%
COc1cc(CNCCc2c[nH]c3ccccc23)cc(Cl)c1OCC(N)=O | . | . | . | . | 16µM* | 11%
CCCCC/C=C\C\C=C/C=C/C=C/[C@@H](SCC(N)C(=O)O)[C@@H](O)CCCC(=O)O (stereo partly drawn) | 0% | . | 2% | -2 | 4% | -14%
N#CC(C#N)=Cc1cn(-c2ncc(C(F)(F)F)cc2Cl)c2ccccc12 | -9% | -13 | -7% | -14 | ? | -10%
CCOC(=O)/C=C/C(=O)OCC(=O)Nc1ccc(Cl)cc1Cl | . | . | . | 12 | 25µM* | 3%
Cc1ccc(S(=O)(=O)N(CCCO)CC(O)CON=C2c3ccccc3-c3ccccc32)cc1 (stereo not drawn) | -5% | 32 | -9% | -7 | 8.9µM* | 2%
CN(Cc1ccccc1)C(=O)C1CCN(S(=O)(=O)c2cc([N+](=O)[O-])ccc2Cl)CC1 | -6% | 27 | . | -3 | 6.3µM* | 1%
CSc1nc(C)c2c(c1C#N)CCCC2 | 2% | ? | -20% | -13 | 25µM* | 3%
CC(C)(C)NCC(=O)c1c[nH]c2ccccc12 | 0% | 27 | -17% | -11 | 18µM* | 4%
SMILES | ALOX12 inhib | PNC inhibitor | HPGD inh | GLA inh pH 4.5 | ALDH1A1 inh | aGal spleen mod
O=C(NC1CC1)c1ccc(CSCc2cccc(F)c2)o1 | -2% | -106* | -12% | -16 | ? | -5%
CCOc1ccc(N2C(=O)CC(NCc3ccc(F)cc3)C2=O)cc1 (stereo not drawn) | -1% | ? | -7% | 2 | ? | 14%
Nc1nc(NCCc2ccc(O)cc2)nc2nc(-c3ccco3)nn12 | -6% | . | -14% | 0 | -6% | 10%
C=C1CC[C@H](O)C/C1=C/C=C1\CCC[C@]2(C)[C@H]1CC[C@H]2[C@@H](C)/C=C\[C@@H](C)C(C)C | 0%[25.6 µM] | . | -6% | -2 | -4%[20.9 µM] | 8%[29.1 µM]
CC1CN(C(=O)c2ccc(COc3ccc(C(C)C)cc3)o2)CC(C)O1 (stereo not drawn) | . | . | . | -7 | 28µM* | 3%
C/C(=N\NC(=O)CCCC(=O)O)c1c(-c2ccccc2)c2cc(Cl)ccc2[nH]c1=O | . | . | . | 2 | . | 5%
CC(=O)OC[C@@H]1O[C@@H](O/N=C2/C[C@@H](O)[C@@H](O)[C@@H]3[C@@H]4C(=O)N(c5cccc(Oc6ccccc6)c5)C(=O)[C@H]4CC[C@@H]23)[C@H](OC(C)=O)[C@H](OC(C)=O)[C@@H]1OC(C)=O | . | . | . | . | -5%[13.5 µM] | -1%[17.5 µM]
COc1ccc(OC)c(-n2c(-c3ccc(C)cc3)n[nH]c2=S)c1 | -4% | -2 | ? | -7 | 18µM* | 8%
Cc1cc(=O)oc2ccc(OC(C)C(=O)O)cc12 (stereo not drawn) | 0% | -9 | ? | 5 | ? | 0%
O=C(CSc1nc2c(sc3ccccc32)c(=O)n1CCCN1CCCC1)NCc1ccco1 | . | . | . | 17 | ? | ?
COCCCn1c(=O)/c(=C\c2ccccc2OC(F)F)s/c1=C(/C#N)C(=O)NCCOC | . | . | . | 10 | . | 6%
FC(F)(F)c1cc(CN2CCC3(CCNCC3)CC2)cc(C(F)(F)F)c1 | 3% | . | -8% | . | -6% | -6%
CCc1ccc(C=NC23CN4CN(CN(C4)C2)C3)s1 | 0% | -22 | -11% | 3 | 7.9µM* | -22%
CCCc1n[nH]c2c1/C(=N/O)CC(c1ccccc1)C2 (stereo not drawn) | 2% | ? | 7.1µM* | -10 | 5% | -2%
COCCCn1c(-c2ccco2)nc2ccccc2c1=O | -7% | -13 | -3% | 8 | 22µM* | 4%
O=C(CSc1nnc(-c2ccccc2Cl)o1)Nc1ccc2c(c1)OCCO2 | -1% | -13 | -10% | 7 | 20µM* | 2%
COC(=O)c1ccc(NC(c2ccc(Cl)cc2)P(=O)(OC)OC)cc1 (stereo not drawn) | 4% | 3 | -23% | 13 | 10% | 20%
Cc1cccc(NC(=S)NNC(=S)NCc2ccccc2)c1 | -22% | 20 | ? | -6 | 1.6µM* | -5%
